This note sets out measurements from PubChem BioAssay (NCATS).

Test [1] in a line: Primary qHTS for inhibitors of nuclear receptor binding SET domain protein 2 (NSD2) in an isogenic RCH-ACV NSD2 p.E1099K mutant (9B) (AID 1645876). Note: nearly all actives have a fitted effect of over 70% in size. Note: potency is the fitted concentration of half-maximal effect. As to conditions: RCH-ACV NSD2 E1099K (9B) viability, CellTiter-Glo, 72 h; series mostly up to 44.9 µM.
Test [2] can be described thus: Primary qHTS for inhibitors of nuclear receptor binding SET domain protein 2 (NSD2) in an RCH-ACV wild type WT cells (2C) (AID 1645877). Note: nearly all actives have a fitted effect of over 70% in size. Note: potency is the fitted concentration of half-maximal effect. As to conditions: RCH-ACV (leukaemia line) NSD2 WT (2C) viability, CellTiter-Glo, 72 h; series mostly up to 44.9 µM. For orientation: qHTS replaces the single test concentration by a dilution series.
Test [3] addresses Rap guanine nucleotide exchange factor 3 (Homo sapiens) (UniProt O95398). In words: Confirmatory qHTS for agonist of cAMP-regulated guanine nucleotide exchange factor 3 (EPAC1) (AID 1645881).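 Note: EPAC1 catalysed release of BODIPY-GDP from Rap1B seen as fluorescence loss; nearly all actives have a fitted effect of over 75% in size.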 As to conditions: EPAC1 Rap1B BODIPY-GDP exchange fluorescence, 100% = cAMP control response; series mostly up to 154 µM.
Test [4] deals with Rap guanine nucleotide exchange factor 4 (Homo sapiens) (UniProt Q8WZA2). In words: Confirmatory qHTS for agonist of cAMP-regulated guanine nucleotide exchange factor 4 (EPAC2) (AID 1645884).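 Note: nucleotide exchange releases bodipy-GDP from Rap1 and this lowers its fluorescence; nearly all actives have a fitted effect of over 65% in size.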 Particulars: EPAC2 GEF activity, Rap1B-BODIPY-GDP fluorescence, percent relative to cAMP agonist control; series mostly up to 154 µM.
Rap guanine nucleotide exchange factor 4 (Homo sapiens), sequence (Q8WZA2 whole entry, looked up): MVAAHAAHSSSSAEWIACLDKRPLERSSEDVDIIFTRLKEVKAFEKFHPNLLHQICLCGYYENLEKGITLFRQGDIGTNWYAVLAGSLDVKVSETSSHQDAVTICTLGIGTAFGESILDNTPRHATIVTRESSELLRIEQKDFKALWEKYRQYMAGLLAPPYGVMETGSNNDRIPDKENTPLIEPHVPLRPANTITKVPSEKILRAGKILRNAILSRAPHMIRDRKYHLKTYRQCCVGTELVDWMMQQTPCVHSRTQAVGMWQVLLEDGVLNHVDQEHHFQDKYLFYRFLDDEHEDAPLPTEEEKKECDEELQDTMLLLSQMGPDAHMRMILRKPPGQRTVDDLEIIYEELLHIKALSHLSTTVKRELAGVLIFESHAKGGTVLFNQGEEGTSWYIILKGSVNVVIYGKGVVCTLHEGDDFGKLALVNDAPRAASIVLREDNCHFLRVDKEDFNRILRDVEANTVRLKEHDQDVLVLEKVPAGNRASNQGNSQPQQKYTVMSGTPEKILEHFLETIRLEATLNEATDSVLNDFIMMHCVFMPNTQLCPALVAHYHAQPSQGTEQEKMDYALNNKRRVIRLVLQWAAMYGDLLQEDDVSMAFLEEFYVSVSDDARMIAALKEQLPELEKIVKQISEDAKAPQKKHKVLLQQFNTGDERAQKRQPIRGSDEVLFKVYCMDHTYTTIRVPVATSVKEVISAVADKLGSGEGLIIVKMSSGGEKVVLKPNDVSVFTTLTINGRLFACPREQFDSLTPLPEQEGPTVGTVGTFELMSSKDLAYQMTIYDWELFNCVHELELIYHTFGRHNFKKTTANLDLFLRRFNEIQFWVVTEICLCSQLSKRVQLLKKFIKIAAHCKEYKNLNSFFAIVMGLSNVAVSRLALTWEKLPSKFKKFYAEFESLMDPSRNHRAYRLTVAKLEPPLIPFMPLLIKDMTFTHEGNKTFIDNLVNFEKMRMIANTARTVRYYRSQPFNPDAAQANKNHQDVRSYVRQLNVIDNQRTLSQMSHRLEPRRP
Test [5] shares this target. In words: Confirmatory qHTS for antagonist of cAMP-regulated guanine nucleotide exchange factor 4 (EPAC2) (AID 1645885). Note: potency is the fitted concentration of half-maximal effect; nearly all actives have a fitted effect of over 25% in size. As to conditions: EPAC2 Rap1B-BODIPY-GDP exchange fluorescence, biochemical; series mostly up to 114 µM.

Several values for one entry are separate records, joined by “and”; a condition that tells them apart may be missing. Equal entries are not always repeated. Inconclusive results are not listed. Activity calls are given as the source filed them. Calls come from the whole dose curve; as a rule, active = well fitted curve in the direction sought with a large enough effect; inconclusive = small, poorly fitted or top-dose-only effect, or another doubt; inactive = no such curve, though single readings can be large; an effect the other way counts as inactive or inconclusive.

Rap guanine nucleotide exchange factor 3 (Homo sapiens), sequence (O95398 whole entry, looked up): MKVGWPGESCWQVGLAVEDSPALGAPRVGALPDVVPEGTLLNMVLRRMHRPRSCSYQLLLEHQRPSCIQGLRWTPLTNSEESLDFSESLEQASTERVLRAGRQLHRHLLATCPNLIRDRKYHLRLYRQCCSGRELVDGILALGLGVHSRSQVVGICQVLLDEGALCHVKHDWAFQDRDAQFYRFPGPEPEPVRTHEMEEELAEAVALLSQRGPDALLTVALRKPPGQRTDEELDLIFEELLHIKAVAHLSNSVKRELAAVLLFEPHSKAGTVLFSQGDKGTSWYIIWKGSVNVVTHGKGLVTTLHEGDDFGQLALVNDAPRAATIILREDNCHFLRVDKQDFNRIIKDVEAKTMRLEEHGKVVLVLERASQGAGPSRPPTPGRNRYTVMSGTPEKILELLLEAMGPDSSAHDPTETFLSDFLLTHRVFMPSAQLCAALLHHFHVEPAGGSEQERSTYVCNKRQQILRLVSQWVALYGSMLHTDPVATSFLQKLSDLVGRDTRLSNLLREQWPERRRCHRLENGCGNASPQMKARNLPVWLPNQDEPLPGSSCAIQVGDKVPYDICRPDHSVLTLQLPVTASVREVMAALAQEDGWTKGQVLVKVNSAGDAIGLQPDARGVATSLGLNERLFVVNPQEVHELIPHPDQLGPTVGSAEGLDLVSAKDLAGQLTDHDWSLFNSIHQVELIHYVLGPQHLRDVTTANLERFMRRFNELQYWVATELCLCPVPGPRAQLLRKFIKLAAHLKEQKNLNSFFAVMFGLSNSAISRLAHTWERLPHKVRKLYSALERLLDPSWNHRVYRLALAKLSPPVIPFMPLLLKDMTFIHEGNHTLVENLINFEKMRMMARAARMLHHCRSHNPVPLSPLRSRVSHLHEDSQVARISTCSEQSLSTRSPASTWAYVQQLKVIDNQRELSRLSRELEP

With `O=C1C=CC[C@@H]2[C@H]3CCCN4CCC[C@@H](CN12)[C@@H]34`, the Potency result in test [1] and in test [2] was “inactive” in each case.

With `c1cc2ccc3cccc4ccc(c1)c2c34`, the Potency result in test [1] and in test [2] was “inactive” throughout.

As to `CC(C)Oc1cccc(NC(=O)c2ccccc2C(F)(F)F)c1`, the Potency in test [1] was 21.7 µM (active); in test [2], 24.3 µM (active).

For the compound `Nc1ccc(Cl)cc1`, the Potency result in test [1] and in test [2] was “inactive” each time.

Regarding `CCCCCCCCCCCCCCCC[N+](C)(C)C`, the Potency in test [1] is 0.422 µM (active); in test [2] it was 0.596 µM (active).

With `CCCN(CCC)c1c([N+](=O)[O-])cc(S(N)(=O)=O)cc1[N+](=O)[O-]`, the Potency in test [1] was 9.69 µM (active); in test [5], 89.7 µM (active). Further, the call in test [3] and in test [4] was inactive.

Regarding `Oc1ccc2c3c1O[C@H]1[C@@H](O)C=C[C@H]4[C@@H](C2)NCC[C@@]341`, the Potency was 28.1 µM (active) in test [1] and 39.7 µM (active) in test [2].

As for `O=S(=O)(F)Cc1ccccc1`, the Potency result in test [1] and in test [2] was “inactive” throughout.

Turning to `COC(=O)[C@@H](N)CCCN=C(N)N[N+](=O)[O-]`, the Potency result in test [1] and in test [2] was “inactive” in each case.

Take `CC(C)N(CCNC(=O)CN1CCCC1=O)C(C)C`: the Potency entry in test [1] and in test [2] was “inactive” in each case.

Consider `CC1(N2CCC(n3c([C@@H]4CCCNC4)nc4ccccc43)CC2)CCCCCCC1`, for which the Potency in test [1] was 8.17 µM (active) and 14.8 µM (active); in test [2] it was 7.28 µM (active) and 13.2 µM (active).

As to `COC(=O)c1cncn1C(C)c1ccccc1` (stereo unspecified), the Potency entry in test [1] and in test [2] was “inactive” throughout.

Consider `O=c1[nH]c2ccc(Cl)cc2c(N[C@@H]2CN3CCC2CC3)c1-c1nc2ccccc2[nH]1`, for which the Potency in test [1] is 64.9 nM (active) and 83.3 nM (active); in test [2], 51.5 nM (active) and 83.3 nM (active).

In the case of `COc1ccc(N(C(=O)Oc2c(C)cccc2C)c2ccnc(Nc3ccc(N4CCN(C)CC4)cc3)n2)c(OC)c1`, the Potency in test [1] is 4.68 µM (active); in test [2], 5.25 µM (active).

Turning to `O=c1[nH]c2ccccc2n1C1CCN(Cc2ccc(-c3[nH]c4cc5ncnc5cc4nc3-c3ccccc3)cc2)CC1`, the Potency is 2.95 µM (active) in test [1] and 5.25 µM (active) in test [2].

Regarding `Clc1ccccc1C(c1ccccc1)(c1ccccc1)n1cccn1`, the Potency entry in test [1] and in test [2] was “inactive” throughout.

Turning to `C#CC1(O)CCC2C3CCC4=CC(=O)CCC4(C)C3CCC21C` (stereo unspecified), the Potency entry in test [1] and in test [2] was “inactive” each time.
